PubChem BioAssay AID901 (National Center for Advancing Translational Sciences (NCATS), 2007)
In all, about 120,000 compounds went through this assay and fewer than 10 were called active. Another 4% or so got no clear call; they are omitted. Calls come from the whole dose curve; as a rule, active = well fitted curve in the direction sought with a large enough effect in the signal ratio (not every such curve was filed as active); inconclusive = small, poorly fitted or top-dose-only effect, or a change in a side signal; inactive = no such curve, though single readings can be large or run the other way; the % refers to the signal ratio. Only a sample is shown.

These compounds were tested against Inositol monophosphatase 1 (Rattus norvegicus) (UniProt P97697) (assay: qHTS Assay for Identifying the Cell-Membrane Permeable IMPase Inhibitors). Conditions: CHO-M1 cells, HTRF TR-FRET ratio; series mostly up to 46.1 µM; inhibition (IP1 accumulation): at the top concentration.
Chain of Inositol monophosphatase 1 (Rattus norvegicus) (P97697 whole entry, looked up): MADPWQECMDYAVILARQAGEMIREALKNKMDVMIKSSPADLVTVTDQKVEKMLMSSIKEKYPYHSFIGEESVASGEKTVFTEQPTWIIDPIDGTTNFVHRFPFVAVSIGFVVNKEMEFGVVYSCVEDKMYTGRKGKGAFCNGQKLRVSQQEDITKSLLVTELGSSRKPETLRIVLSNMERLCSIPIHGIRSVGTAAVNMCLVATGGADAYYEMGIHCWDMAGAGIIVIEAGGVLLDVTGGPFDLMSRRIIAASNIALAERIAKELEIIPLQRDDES
Description: NCGC IMPase Assay Overview
Lithium has been widely used for the treatment of bipolar disorder. But lithium has a narrow therapeutic index and it can cause side effects such as thirst, weight gain, tremor, polyuria and memory problems. Although the mechanism for lithium action in treatment of bipolar disorder is still not fully understood, inhibition of inositol monophosphatase (IMPase) and the subsequent depletion of the inositol pool in living cells have been implicated as the primary therapeutic benefit of lithium therapy. Therefore, a selective IMPase inhibitor with reduced side effects might be a good drug candidate to replace lithium for the treatment of bipolar disorder. Several IMPase inhibitors have been discovered previously. However, they are not suitable for therapeutic use because of their poor cell membrane penetrability or oral bioavailability; the development of new cell-permeable IMPase inhibitors is needed.
IMPase catalyzes the hydrolysis of inositol-1-phosphate (IP1) to release free inositol. Binding of an agonist to a Gq coupled GPCR results in the activation of PLC, which hydrolyzes the PIP2 to form inositol-1,4,5-trisphosphate (IP3) and diacyl glycerol (DAG). While DAG activates protein kinase C (PKC), IP3 triggers the elevation of intracellular free Ca2+. The IP3 is very rapidly inactivated by hydrolysis to IP2, IP1 and then inositol by a series of enzymes including IMPase. Free inositols are used for synthesis of PI and thus start another inositol cycle.
To identify new cell-permeable IMPase inhibitors, we developed a cell-based IMPase assay in which the cytosolic IP1 is measured by a time-resolved fluorescence resonance energy transfer (TR-FRET) assay. In this assay, an IP1 specific antibody is used to detect the labeled IP1 tracer. When the cell lysate contains the elevated IP1 due to the inhibition of IMPase, the TR-FRET between the labeled antibody and IP1 tracer is disrupted resulting in a reduction in the total signal. Since the TR-FRET is used, this cell-based assay is a homogenous assay without cell wash and medium change that is suitable for assay miniaturization and HTS.
NCGC IMPase Assay Protocol Summary
A Chinese hamster ovary (CHO) cell line stably expressing the M1 receptor (CHO-M1) was obtained from ATCC and maintained in F-12 Kaighn's media (Invitrogen, Carlsbad, CA, 21127) supplemented with 10 % FBS, 100 units/ml penicillin, 100 ug/ml streptomycin and 250 ug/ml geneticin at 37C, 5% CO2 in a humidified atmosphere. Before the assay, aliquots of cells were frozen and stored at -135C. The assay was performed in 1536-well format. Data are reported for both the ratio of the two emission wavelengths, and also for the component 'donor' channel, Em2=620. […] AC50 values were determined from concentration-response data modeled with the standard Hill equation.
IMPase 1536-well assay protocol:
(1) Plate 4 ul/well (2000 cells) of cell suspension from frozen CHO-M1 Cells in white, tissue culture treated 1536-well plates that are cultured at 37C, 5 % CO2 for 16 to 30 hours.
(2) Add 23 nl/well of compound in DMSO solution. The final titration for each compound was between 0.6 nM and 46 uM.
(3) Add 1 ul of carbachol (50 uM in stimulation buffer containing10mM HEPES, 1mM CaCl2, 0.5 mM MgCl2, 4.2 mM KCl, 146 mM NaCl, 5.5 mM glucose, 50mM LiCl, pH 7.4.
(4) Incubation at 37C, 5 % CO2 for 30 min.
(5) Add 1 ul/well of d2-conjugated IP1 (d2-IP1) and 1 ul/well of Eu+ cryptate conjugated anti-IP1 antibody (Eu+-Ab) prepared in the cell lysis buffer, both from the IP-One kit (Cisbio, MA).
(6) Incubate at room temperature for 10 minutes.
(7) Detect the assay plate (Ex = 320, Em1 =665 and Em2 620) in a ViewLux plate reader.
inositol monophosphatase, IMPase, IMPase inhibitor, lithium, bipolar disorder, IP-One, HTRF, qHTS, NIH roadmap, NCGC
Note: In the gene ID and protein GI references for this assay, rat IMPase is referenced instead of hampster as hamster accession numbers were not available.
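Note: plate controls were DMSO basal wells for no effect and reference inhibitor wells for full effect; higher means more IMPase inhibition seen as more IP1 and lower FRET ratio.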

Inhibition (IP1 accumulation), inactive:
CCOc1ccc(S(=O)(=O)N(CC(=O)NCCSCc2ccc(C)cc2)c2ccccc2)cc1 0.0904%, Cc1ccc(C)c(N2CCN(Cc3nnc(-c4ccccc4)o3)CC2)c1 0.756%, COC(=O)Cc1ccc(NC(=S)NCc2ccc(Cl)cc2)cc1 5.56%, CCOc1cccc2c1N[C@@H](c1ccc(C(=O)O)cc1)[C@H]1CC=C[C@@H]21 -3.86%, NC(=S)N/N=C/c1coc2cc(Cl)ccc2c1=O -0.625%, CCc1ccc2oc(-c3ccc(NC(=O)c4cc5ccccc5o4)cc3)nc2c1 -1.73%, CCOc1ccc(C2CC(=O)c3c([nH]c(C(=O)OCc4ccccc4)c3C)C2)cc1 (stereo unspecified) 3.71%, Cc1ccc(C)c(NC(=O)C(OC(=O)c2ccc(C)s2)c2ccccc2)c1 (stereo unspecified) -14%, CCOc1ccc(NC(=O)c2c(NC(=O)Cc3ccccc3)sc3c2CCC(C)C3)cc1 (stereo unspecified) -6.95%, Cc1ccc(NC(=O)C(=O)NCc2ccc(/C=N/NC(=O)c3c(C)nc4cc(C)ccn34)o2)cc1 1.32%, Cc1ccc(C)c(OCC(=O)Nc2sc3c(c2C#N)CCCC3)c1C -2.87%, Cc1nc(SCC(=O)Nc2ccc(C(=O)O)cc2)n[nH]1 -6.55%, CCOC(=O)c1c(NC(=S)NC(=O)/C=C/c2cccs2)sc(C)c1C 14.1%, CCCOC(=O)c1c(NC(=O)c2cc3nc(-c4ccc(OC)cc4)cc(C(F)(F)F)n3n2)sc2c1CCCC2 -5.29%, Cc1cccc(-c2nnc(SCC(=O)N3CCCc4ccccc43)o2)c1 6.23%, CCOC(=O)/C(C#N)=C/c1ccc(N2CCN(Cc3ccccc3)CC2)cc1 -6.85%, CCOc1ccc(S(=O)(=O)Nc2ccc3oc4c(c3c2)CC(C)CC4)cc1 (stereo unspecified) -1.93%, Cc1ccc(CSCC(N)C(=O)O)cc1 (stereo unspecified) -9.45%, CCC1=Nc2cc(C(=O)NCC(C)c3ccccc3)ccc2Sc2ccc(C)cc21 (stereo unspecified) 8.49%, CCOC(=O)c1ccc(NC(=O)c2ncn(-c3ccccc3)n2)cc1 -8.15%, COCCNC(=O)c1ccc(N2CCC3(CC2)OCCO3)c([N+](=O)[O-])c1 -6.33%, O=C(Nc1ccc2oc(-c3ccc(O)c(Br)c3)nc2c1)c1cc2ccccc2o1 0.3%, Cc1c(NS(=O)(=O)c2ccc(NC3CCCC3)c([N+](=O)[O-])c2)c(=O)n(-c2ccccc2)n1C -7.88%, O=C(CCS(=O)(=O)c1cc(Br)cc2c1N(C(=O)C1CC1)CC2)Nc1ccc(Br)cc1F 2.33%, COc1ccc(OC)c(/C=C/C(=O)OCC(=O)Nc2ccc3c(c2)OCCO3)c1 -17.1%, COc1cccc(N=C2SC(C(=O)Nc3cccc(Cl)c3)CC(=O)N2C)c1 (stereo unspecified) -10.3%, COc1ccc([N+](=O)[O-])cc1NC(=O)c1ccc(N(Cc2ccccc2C)S(C)(=O)=O)cc1 -3.56%, CC1=C(C(=O)Nc2ccccc2)C(c2ccc(C)cc2)n2nc(SCc3ccccc3C)nc2N1 (stereo unspecified) -4.53%, FC(F)(F)c1cc(Nc2nc3ccccc3c3nncn23)ccc1Cl -4.95%, CCCSc1nc2sc3c(c2c(=O)n1-c1cccc(Br)c1)CC(C)(C)OC3 0.0081%, COc1cccc(OCCn2c(-c3ccc(Br)cc3)nc3ccccc3c2=O)c1 -1.33%, CCOC(=O)c1c(N)n(-c2cccc(C)c2C)c2nc3ccccc3nc12 -10.6%, Cc1ccc(NC(=O)c2sc3nc(N)c(C#N)cc3c2N)cc1 -3.07%, Cc1ccc2nc(-c3ccc(C)c(NC(=O)Cc4ccccc4)c3)oc2c1 -12.9%, CN(Cc1ccccc1)C(=O)CCS(=O)(=O)c1cc(Br)cc2c1N(C(=O)C1CC1)CC2 9.46%, COC(=O)c1ccc(OCC(O)CN(CCO)CC(O)Cn2ccc3ccccc32)cc1 (stereo unspecified) -1.59%, COc1cccc(C(=O)NC2(C(F)(F)F)C(=O)Nc3c2c(=O)[nH]c(=O)n3-c2ccc(C)cc2)c1 (stereo unspecified) 4.19%, COC(=O)c1c(NC(=O)C(C)Oc2ccc(Cl)c(C)c2)sc(C)c1C (stereo unspecified) -9.91%, O=C(NCCCN1CCN(c2cccc(Cl)c2)CC1)c1nnc(Cc2ccc(F)cc2Cl)o1 7.93%, CCC(=O)NCc1cc(-c2nn(C)c(=O)c3ccccc23)ccc1OC 0.735%, CCCn1c(C)cc(/C=C(\C#N)C(=O)OCC(=O)Nc2cc(OC)c(OC)c(OC)c2)c1C -0.865%, COc1ccc2nc(SCc3ccccc3)nc(C)c2c1 -5.14%, COc1ccc(-c2cc(C(F)(F)F)nc(SCC(=O)N(C)Cc3ccccc3)n2)cc1OC -2.02%, O=C(COC(=O)c1cc([N+](=O)[O-])ccc1NCc1ccccc1)NC1CCCCC1 1%, CCCn1c(=N)n(CC(O)COc2ccccc2OC)c2ccccc21 (stereo unspecified) 1.72%, COc1cccc(-c2nnc(SCC(=O)N3CCC(C)CC3)o2)c1 -8.02%, Cc1cc(C)cc(NC(c2nnc(-c3cccc(F)c3)o2)c2ccc(F)cc2Cl)c1 (stereo unspecified) -7.7%, CCn1c2ccccc2c2cc(NC(=O)COc3ccc(C)cc3C)ccc21 3.53%, Cc1cccc(N2CCN(C(=O)c3ccc(Nc4nc5ccccc5n5nnnc45)cc3)CC2)c1C 6.65%, O=C(Nc1ccc(Oc2ccccc2)cc1)C1CCN(S(=O)(=O)c2ccc(Cl)cc2)CC1 -5.92%, CCOC(=O)c1cnc2c(C)cc(Cl)cc2c1NCCc1ccc(OC)c(OC)c1 1.34%
